Screening data: PubChem, National Center for Advancing Translational Sciences (NCATS)
ALDH1A1 inh: blocks purified human ALDH1A1 activity; P00352; Purified ALDH1A1, NADH fluorescence, propionaldehyde substrate; Potency, µM (titrated, usually from 75.3 µM), inactives show at the highest dose activity, negative = inhibition, usual class: inhibitors; hit rate 7.3% among 220,000;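 note: potency is the fitted concentration of half-maximal effect; plate controls were no enzyme wells and a reference inhibitor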
Target sequence (P00352 whole entry, looked up): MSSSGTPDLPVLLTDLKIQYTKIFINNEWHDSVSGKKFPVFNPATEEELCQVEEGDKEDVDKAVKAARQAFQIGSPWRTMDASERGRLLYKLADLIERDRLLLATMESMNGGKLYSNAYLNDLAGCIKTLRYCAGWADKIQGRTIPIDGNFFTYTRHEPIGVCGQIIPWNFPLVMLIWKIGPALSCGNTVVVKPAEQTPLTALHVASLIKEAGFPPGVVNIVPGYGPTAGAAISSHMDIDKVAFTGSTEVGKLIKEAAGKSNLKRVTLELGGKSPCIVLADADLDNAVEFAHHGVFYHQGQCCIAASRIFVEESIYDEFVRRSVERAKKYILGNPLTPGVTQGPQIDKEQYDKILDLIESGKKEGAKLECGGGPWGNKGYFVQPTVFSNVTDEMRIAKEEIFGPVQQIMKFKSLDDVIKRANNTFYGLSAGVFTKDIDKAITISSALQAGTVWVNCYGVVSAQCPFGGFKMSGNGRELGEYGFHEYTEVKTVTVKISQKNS
HPGD inh: blocks human HPGD enzyme activity | P15428 | hit rate 4.3% among 150,000 | Potency, µM, inactives show at the top dose activity change, negative = inhibition, hits mostly inhibitors | purified HPGD, NADH fluorescence kinetic, PGE2 substrate; note: potency is the fitted concentration of half-maximal effect
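NADH formation kinetics: reaction with 30 uM PGE2 and 1 mM NAD+ (final), 20 nM enzyme, Tris-HCl pH 8 with Tween 20, after 15 min compound preincubation at room temperature. Fluorescence change, last versus first of five reads.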
Luc counter: blocks Kinase-Glo luciferase, a counter-screen artifact; Q27757; Kinase-Glo luciferase, ATP luminescence, 8 min; Potency, µM (titrated, usually from 38.3 µM), for the others: at the highest dose activity change, negative = inhibition, usual class: inhibitors; hit rate 0.28% among 200,000; active = well fitted inhibition curve with a large enough effect; inconclusive = small, poorly fitted or top-dose-only effect; note: potency is the fitted concentration of half-maximal effect; nearly all actives have a fitted effect of over 60% in size
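Inhibition of Kinase-Glo luciferase light generation was assessed at 10 uM ATP in pH 7.2 imidazole buffer, with luminescence measured after eight minutes at ambient temperature.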
LMNA splice mod: changes lamin A minigene splicing in HeLa cells | hit rate 0.01% among 200,000 | HeLa LMNA splicing GFP/RFP minigene ratio, 48 h | Potency, µM (series often up to 46.1 µM), without a hit: at the highest dose ratio change, negative = inhibition, actives largely listed as inhibitors; active = well fitted inhibition curve with a large enough effect in the signal ratio, with a control signal flat, not every such curve was filed as active; inconclusive = small, poorly fitted or top-dose-only effect, or effect the other way, or a change in a side signal; the % refers to the signal ratio; note: potency is the fitted concentration of half-maximal effect
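S3 HeLa stable clones carrying a lamin A-EGFP splicing minigene plus DsRed2 were seeded at 600 cells/well in Opti-MEM with 2% FBS, pin-dosed and incubated 48 h at 37°C. Acumen cytometry (488 nm) gave the GFP/RFP total-intensity ratio.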
PNC inhibitor: blocks assembly of the perinucleolar compartment | PC3M PTB-GFP, PNC prevalence imaging, 16 h; hits give low values | activity change (PNC), negative = inhibition, % at 10 µM | hit rate 3.1% among 140,000;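 active = readout at or below -70, meaning at least 70% loss of cells showing the perinucleolar compartment, a nuclear body marking cancer cells; inconclusive = readout between -30 and a set limit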;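 note: plate controls were DMSO wells for no effect and camptothecin positive control wells for full effect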
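PC3M cells stably expressing PTB-GFP, 750–1000 cells/well, treated 16 h at 37 °C with compound (23 nl of library stock), in duplicate. After paraformaldehyde fixation and Hoechst stain, imaged at 20x; PNC prevalence scored by image analysis.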
Starred values were filed as active, the others as inactive; ? = inconclusive; · = not tested or not shown; [ ] = remark or other dose. Compounds with a hit are over-represented: about 10% of the library has one in this group of screens. Unless noted, calls come from the whole dose curve; as a rule, active = well fitted inhibition curve with a large enough effect (not every such curve was filed as active); inconclusive = small, poorly fitted or top-dose-only effect, or another doubt; inactive = no such curve, though single readings can be large or run the other way. Unless noted, % is set by controls: 0 for no effect and ±100 for the full control effect.

SMILES	ALDH1A1 inh	HPGD inh	Luc counter	LMNA splice mod	PNC inhibitor
Cc1nnc2c3ccccc3c(-c3cccs3)nn12	9.1%	·	0.8%	7.94µM*	·
Cc1cccc(C)c1NC(=S)NC(=O)c1ccc(Br)o1	?	·	4.8%	-16.6%[46 µM]	·
Cc1c(NN=C(C#N)C#N)c(=O)n(-c2ccccc2)n1C	3.55µM*	·	2.5%	-16.3%[46 µM]	·
O=C(c1ccc2c(c1)OCO2)N1CCCc2ccccc21	?	·	·	?	26.7
Cc1ccc(C(=O)c2cc([N+](=O)[O-])ccc2N2CC(C)OC(C)C2)cc1 (stereo not drawn)	?	-5.2%	-0.9%	?	-17.8
Cc1cccc(NC(=S)N2CCn3cccc3C2c2cccnc2)c1 (stereo not drawn)	?	-1.7%	-0.4%	-10.5%	?
CCN1CCN(C(c2ccc(SC)cc2)c2c(O)cc(C)n(CCOC)c2=O)CC1 (stereo not drawn)	·	·	·	-3.0%[46 µM]	·
Nc1nnc(SCC(=O)c2ccc3ccccc3c2)s1	8.91µM*	22.4µM*	-1.6%	4.7%	16.2
O=C(NCc1ccc2c(c1)OCO2)C1CCC(CNS(=O)(=O)c2ccccc2)CC1 (stereo not drawn)	6.31µM*	-25.5%	-2.3%	-10.2%	320.4
O=C1CC(N2CCN(c3ccccc3Cl)CC2)C(=O)N1c1ccccc1 (stereo not drawn)	25.1µM*	-12.8%	3.3%	9.2%	-11.5
COc1cccc(C(=O)/C=C/c2ccc(N3CCCCC3)c([N+](=O)[O-])c2)c1	14.1µM*	-5.7%	-4.2%	?	29.8
Cc1cccc(-c2nc3ccccc3c(=O)n2NC(=S)N(C)C)c1	8.91µM*	15.8µM*	-2.6%	-3.8%	61.7
CC1(C)Oc2ccc(C(=O)NN)cc2NC1=O	1.58µM*	·	0.8%	·	·
O=C(CSc1nc2[nH]ncc2c(=O)n1-c1ccccc1)NCc1cccs1	?	·	-3.3%	·	·
CCN(C(=O)CSc1nc2ccccc2n1CC(=O)N1CCCC(C)C1)c1ccccc1 (stereo not drawn)	·	·	·	-0.4%[46 µM]	·
COC(=O)c1c(NC(=S)Nc2ccc(CC(=O)O)cc2)sc(C)c1C	25.1µM*	-26.2%	-0.2%	8.6%	-3.0
CC1CN(C(=S)c2cccc([N+](=O)[O-])c2)CC(C)O1 (stereo not drawn)	7.94µM*	·	1.1%	·	·
CC(=O)Nc1ccc(NC(=O)CSc2ccc(C)cc2)cc1	1.7%	-8.9%	-1.4%	-1.0%	-6.5
CC(C)(C)C(=O)NC(=S)Nc1cc(C(F)(F)F)ccc1N1CCOCC1	18.9µM*	-7.0%	-1.2%	11.0%	15.6
CCOC(=O)N/N=C1/C[C@@H](O)[C@@H](O)[C@@H]2[C@@H]3C(=O)N(c4cccc(Oc5ccccc5)c4)C(=O)[C@H]3CC[C@H]12	5.7%[13.5 µM]	·	·	·	·
COc1ccccc1C(=O)N1CCCC(c2nc(-c3cc(OC)c(OC)c(OC)c3)no2)C1 (stereo not drawn)	6.2%	-7.6%	2.7%	-11.6%	27.5
O=C(CSc1nc2ccccc2c2nc3ccccc3n12)NCc1ccco1	?	?	4.5%	?	-83.2*
COCC(=O)N1CCC2(CCCN(C(=O)Nc3ccc(OC)cc3)C2)CC1	-1.1%	-7.3%	-2.7%	·	·
COc1ccccc1NC(=O)C1=C(C)Nc2nc(CCCO)nn2C1c1ccc2c(c1)OCO2 (stereo not drawn)	14.1µM*	?	-0.7%	2.3%	-12.6
N#Cc1ccc(CN2CC[C@@]3(CCCN(C(=O)c4ccco4)C3)C2)cc1	14.1µM*	-3.4%	-1.4%	·	·
SMILES	ALDH1A1 inh	HPGD inh	Luc counter	LMNA splice mod	PNC inhibitor
Cc1cc(O)c(C)c(O)c1C(=O)O	-0.8%	-4.4%	-2.9%	·	·
O=C1C2C3C=CC(C3=C(c3ccccc3)c3ccccc3)C2C(=O)N1Cc1ccccc1 (stereo not drawn)	1.12µM*	39.8µM*	7.4%	?	-15.9
COc1cc(CN(C2CCCCC2C)S(=O)(=O)c2ccc(S(=O)(=O)NC3CC3)cc2)cc(OC)c1OC (stereo not drawn)	-3.9%	-16.8%	-1.4%	-12.3%	-18.0
O=C(CSc1ncccn1)NCc1ccc(F)cc1	9.6%	-7.7%	2.0%	2.8%	-3.0
CN(C)Cc1ccccc1-c1nc(N(C)C)c2ccccc2n1	28.1%	·	·	?	·
CCOC(=O)C1CCCN(C/C(O)=C(\C#N)c2nc(-c3ccccc3)cs2)C1 (stereo not drawn)	31.6µM*	-23.7%	-5.3%	-16.0%	-18.1
Cn1c(C(=O)N2CCCC(C(=O)NCc3ccc4c(c3)OCO4)C2)cc2sccc21 (stereo not drawn)	3.55µM*	-10.8%	0.8%	-18.0%	11.0
NCCCCCCN	1.6%	-6.4%	·	·	·
CCOCCO	?	-2.4%	·	·	·
COc1cc(OC)c2c(=O)c(-c3ccccc3)coc2c1	?	?	-5.9%	-2.4%	·
Cc1cccc(NC(=O)/C=C/c2cccs2)n1	?	28.2µM*	12.6µM*	-9.5%	12.1
